Hits are enriched below; roughly 2.6% of the tested compounds scored in any of these assays.
CRFR2-BP antag: antagonists of CRF-binding protein/CRF-R2 receptor complex; HEK293 CRF-R2/CRF-BP, CRF-induced calcium fluorescence; inhibition, % at 11.8 µM; 0.59% of 350,000 active;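 active = inhibition of the ligand-induced calcium signal above about 50% at the single tested concentration, limit read from the data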
IDE cell inh: inhibitors of human insulin-degrading enzyme in cells; 0.41% of 320,000 active; HEK cells, FAbetaB cleavage, fluorescence polarization; AID 434962; P14735; inhibition, % at 5.59 µM;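 active = percent inhibition above the average of all tested compounds plus 3 SD, set per screening campaign, cut at about 16% in these data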;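 also: IDE supplied by intact live HEK cells; FP after avidin binding of uncleaved biotin substrate so inhibition keeps polarization high; 0% = DMSO wells and 100% = 60 µM reference IDE inhibitor Ii1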
Target sequence (P14735 whole entry, looked up): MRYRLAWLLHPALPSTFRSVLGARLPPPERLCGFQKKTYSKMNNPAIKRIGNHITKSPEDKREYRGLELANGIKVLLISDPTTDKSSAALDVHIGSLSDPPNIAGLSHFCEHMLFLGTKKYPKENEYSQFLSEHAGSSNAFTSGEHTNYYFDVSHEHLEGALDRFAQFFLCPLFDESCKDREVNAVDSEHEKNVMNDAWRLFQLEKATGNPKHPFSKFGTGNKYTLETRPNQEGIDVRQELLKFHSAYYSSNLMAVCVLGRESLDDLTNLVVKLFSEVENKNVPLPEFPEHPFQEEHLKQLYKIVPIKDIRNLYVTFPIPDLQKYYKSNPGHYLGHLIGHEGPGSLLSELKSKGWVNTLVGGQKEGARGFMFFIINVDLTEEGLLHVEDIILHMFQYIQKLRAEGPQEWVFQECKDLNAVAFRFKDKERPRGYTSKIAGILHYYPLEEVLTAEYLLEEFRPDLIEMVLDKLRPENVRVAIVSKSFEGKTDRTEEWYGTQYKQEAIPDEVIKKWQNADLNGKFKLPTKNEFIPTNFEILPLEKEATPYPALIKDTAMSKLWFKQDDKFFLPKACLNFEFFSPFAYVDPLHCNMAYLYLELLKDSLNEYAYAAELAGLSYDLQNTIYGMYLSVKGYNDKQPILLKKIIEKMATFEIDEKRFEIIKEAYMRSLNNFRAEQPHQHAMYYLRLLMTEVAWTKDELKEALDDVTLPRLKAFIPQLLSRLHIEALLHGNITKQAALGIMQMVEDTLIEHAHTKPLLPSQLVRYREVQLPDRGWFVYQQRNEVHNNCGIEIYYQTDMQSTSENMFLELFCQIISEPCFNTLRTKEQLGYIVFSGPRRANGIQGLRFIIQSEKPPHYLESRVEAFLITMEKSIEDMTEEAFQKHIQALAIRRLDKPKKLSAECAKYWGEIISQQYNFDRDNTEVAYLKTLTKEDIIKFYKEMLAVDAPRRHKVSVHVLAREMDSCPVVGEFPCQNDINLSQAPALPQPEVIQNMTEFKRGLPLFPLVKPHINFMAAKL
IDE act: activators of human insulin-degrading enzyme in cells; P14735; HEK cells, FAbeta-B cleavage, fluorescence polarization; 0% vehicle, 100% cell-free pure enzyme wells; activation, % at 5.96 µM; 0.073% of 340,000 active; AID 493087;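 active = activation above the mean of all tested compounds plus 3 SD, set per screening campaign, cut at about 17% in these data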
CRFBP-R2 agonist: CRF-BP/CRF-R2 complex agonism; HEK293 CRF-R2/CRF-BP, calcium dye fluorescence (FLIPR); percent of saturating CRF peptide response; activation, % at 13.2 µM; 0.46% of 350,000 active; AID 588473;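 active = activation of at least 50%, plus an integration ratio under a set limit after plate pattern correction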;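 also: plate controls were neutral control wells without compound for no effect and CRF at EC100 for full effect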
TPT1 inh: blocks Candida albicans tRNA 2'-phosphotransferase; recombinant caTPT1, FP RNA substrate dephosphorylation; inhibition, % at 5 µM; 0.81% of 300,000 active;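 active = inhibition above the mean of all tested compounds plus 3 SD, set per screening campaign, cut at about 24% in these data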;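 also: plate controls were DMSO alone for no effect and ferristatin control at 100 nM for full effect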
Myeloid diff MLP: myeloid differentiation induction; ER-HoxA9 myeloid progenitors, lysozyme-GFP differentiation, flow cytometry; calls only at 10 µM; 1% of 360,000 active;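 active = normalized GFP-positive differentiation at or above the plate's own cutoff, the solvent-only control mean plus 3 SD; inconclusive = no clear call, values can overlap the other calls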;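 also: cells exposed to compound for four days before flow analysis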
* = called active by the depositor; i = inactive; u = inconclusive; x = no result given; + = active, no number.

SMILES | CRFR2-BP antag | IDE cell inh | IDE act | CRFBP-R2 agonist | TPT1 inh | Myeloid diff MLP
CC(C)Cn1c(/C=N/Nc2nc3ccccc3[nH]2)nc2ccccc21 | -19 | x | -6 | 0 | x | +
Cc1ccc(NC(=O)c2ccc(-c3nn(C)c(=O)c4ccccc34)cc2)cc1 | -36 | 11 | -19 | 2 | -3 | +
O=c1cnnc(Nc2cccc(F)c2)[nH]1 | -3 | 0 | 2 | 6 | 4 | +
O=C1Nc2ccccc2Nc2ccc([N+](=O)[O-])cc21 | 14 | 1 | 0 | -2 | -4 | i
S=c1[nH]c2ccccc2n2c(=S)[nH]nc12 | 55* | 4 | -6 | 6 | -1 | i
S=C1SCN(Cc2ccccc2)CN1Cc1ccccc1 | 23 | x | -3 | 1 | x | i
O=S(=O)(c1ccccc1Br)N(Cc1ccccc1)CC(O)COCc1ccccc1 (centres undefined) | -3 | x | 4 | 3 | x | i
COC(=O)c1ccc(CSc2ncn[nH]2)o1 | 5 | -1 | -2 | -2 | -1 | i
ON1C(c2ccc(Cl)cc2Cl)N(O)[C@H]2CCCC[C@H]21 (some centres undefined) | 51* | 1 | 2 | -2 | -2 | i
CCCCCN1CC(=O)N2C(C)c3[nH]c4ccccc4c3C[C@H]2C1=O (some centres undefined) | -5 | 4 | -6 | -3 | 0 | +
Cc1nn(CC(=O)N(C)C2(C#N)CCCCC2)c(C)c1[N+](=O)[O-] | -75 | -1 | -4 | 111* | x | i
CCOCCCNC(=O)c1c[nH]c2ccc(OCC)cc2c1=O | -2 | -5 | 5 | 1 | 0 | i
O=C(N/N=C/c1ccc(O)c(O)c1)c1ccc(CSc2cccc3cccnc23)cc1 | 77* | 8 | 10 | -1 | 0 | i
Cc1cc(C)n(Cc2cc(C(=O)O)c3ccccc3n2)n1 | -30 | 5 | 1 | -1 | 7 | i
COc1cc2c3c(n(C)c(=O)c2cc1OC)-c1cc2c(cc1C3=O)OCO2 | -4 | x | 4 | 3 | x | i
COc1ccc(C2=CC(c3ccc(F)cc3)n3nnnc3N2)cc1 (centres undefined) | -14 | 10 | -2 | 4 | 0 | i
COc1ccc(-n2nc(C(=O)NCC(=O)Nc3cc(OC)c(OC)c(OC)c3)c3ccccc3c2=O)cc1OC | 0 | -1 | 5 | -1 | -5 | i
NNC(=O)c1cc2c(s1)CCCCCC2 | -3 | 10 | 6 | -1 | -3 | +
Cc1cc(NC(=O)CSc2nnc(-c3ccncc3)n2Cc2ccccc2)n(-c2ccccc2)n1 | 0 | 9 | 2 | -1 | -2 | i
Oc1ccc2ccccc2c1CN1CCCCC1 | 17 | x | 4 | 109* | x | i
CN(CC(=O)Nc1sccc1C(N)=O)S(=O)(=O)c1ccc(Cl)cc1 | -9 | -2 | 4 | 1 | x | i
C/C(=N\NC(=S)Nc1ccc(C)cc1)c1cccc(N)c1 | 17 | 3 | 10 | 179* | -1 | i
CC1CC(C)CN(C(=O)C2CCN(S(=O)(=O)c3cccs3)CC2)C1 (centres undefined) | -11 | 0 | 1 | -1 | 0 | i
O=C(O)c1ccc(N/N=C/c2ccc(-c3ccccc3)cc2)cc1 | 21 | x | -3 | 1 | x | i
O=c1[nH]c2ccccc2c(O)c1-[n+]1ccccc1 | 2 | 11 | -1 | -1 | 3 | i
SMILES | CRFR2-BP antag | IDE cell inh | IDE act | CRFBP-R2 agonist | TPT1 inh | Myeloid diff MLP
CC(C)(C)OC(=O)[C@H](CCCCN)NC(=O)c1[nH]cnc1C(=O)N[C@@H](Cc1ccccc1)C(=O)OCc1ccccc1 | 0 | 0 | 2 | 0 | x | +
CC1N(O)C(c2ccc(Cl)cc2Cl)N(O)C1(C)C (centres undefined) | 8 | 5 | 1 | 0 | -3 | i
C/C(=N\Nc1ccc([N+](=O)[O-])cc1)c1ccc(-n2nncc2C)cc1 | -27 | -3 | 0 | 4 | 24 | i
COc1cccc(Nc2ncccc2C(=O)NCc2ccccc2)c1 | -18 | x | -1 | 10 | x | +
Cc1cc([N+](=O)[O-])ccc1NCc1ccc2c(c1)OCCO2 | 53* | -1 | 0 | -2 | -2 | x
O=C(c1ccc(Cl)c([N+](=O)[O-])c1)N(Cc1ccco1)C1CCS(=O)(=O)C1 (centres undefined) | -1 | -4 | 4 | -1 | 1 | +
CCN(c1ccccc1)c1nc(C#N)nc(N(CC)c2ccccc2)n1 | 83* | 2 | 2 | 1 | 0 | i
O=C(C[n+]1ccc(-c2nnc3n2CCCCC3)cc1)c1ccc(Cl)cc1 | -8 | 4 | 6 | 5 | -3 | i
Cc1ccc(S(=O)(=O)/N=C(/Nc2cccc(C(=O)O)c2)c2ccccc2)cc1 | -17 | -1 | -3 | 0 | 1 | i
N#CC(C#N)=c1ccc2c(c1)NC1(CCCCC1)N=2 | 28 | 0 | 1 | -7 | -5 | +
Cc1c(C(=O)N(C)Cc2nc3ccccc3c(=O)[nH]2)oc2ccccc12 | -10 | 5 | 2 | 1 | x | +
O=C(/C=C/c1ccc(-c2ccccc2)o1)c1ccccc1 | -30 | 0 | -4 | 6 | 13 | u
CC(C)N1CCN(Cc2nc(-c3ccccc3)cs2)CC1CCO (centres undefined) | 82* | 0 | 4 | -3 | 1 | i
Cc1ccccc1Oc1cc(NC(=O)CCCn2nc(C)c([N+](=O)[O-])c2C)cc([N+](=O)[O-])c1 | 51* | -1 | 5 | 7 | 3 | i
Cc1ccc(NC(=S)NNc2ccc(C(=O)O)cc2[N+](=O)[O-])cc1C | -8 | -2 | 4 | 0 | -2 | i
CCOc1ccccc1C(=O)Nc1nnc(COC)s1 | -1 | 3 | 4 | -2 | 1 | i
COc1ccccc1OCc1nnc(SCC(=O)N2CCCC2)o1 | 11 | -1 | 0 | -1 | -5 | i
Nc1c(C(=O)CSc2nc3ccccc3o2)c(=O)[nH]c(=O)n1C1CC1 | -26 | 3 | 27* | 1 | x | i
COc1ccccc1CCNC(=O)Cn1ccc2cc(S(=O)(=O)N3CCC(C)CC3)ccc21 | -16 | 4 | 5 | 1 | 1 | +
O=C(c1ccccc1Cl)N(Cc1ccc(Br)cc1)N1C(=O)CCCC1=O | -5 | 0 | 6 | 0 | 3 | i
COc1cccc(Nc2nc(-c3sc(NC(=O)c4ccccc4)nc3C)cs2)c1 | -12 | -1 | -1 | 1 | 5 | +

Screens as filed in PubChem.
